{
  "source": "PubChem BioAssay AID2685",
  "about": "(National Center for Advancing Translational Sciences (NCATS), 2010)",
  "note": "Hit rate of the full screen: of about 320,000 compounds, about 2,100 (0.66%) were called active. About 53% were inconclusive and are not listed. Calls come from the whole dose curve; as a rule, active = well fitted inhibition curve with a large enough effect in the signal ratio, with a control signal flat (not every such curve was filed as active); inconclusive = small, poorly fitted or top-dose-only effect, or effect the other way, or a change in a side signal; inactive = flat fitted curve, though single readings scatter; the % refers to the signal ratio. The list comes from a sample in which actives are over-represented; it also holds similar structures and randomly drawn compounds. Potency is the fitted concentration of half-maximal effect.",
  "data": [
    {"test": "qHTS Assay for Lipid Storage Modulators in Drosophila S3 Cells;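 for cell number change: cells counted by Cell Tracker Red CMTPX staining in the red channel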; for lipid storage change, negative = inhibition: % is set by controls: 0 for no effect and ±100 for the full control effect", "details": "BODIPY lipid droplet fluorescence, 18-24 h, cells fed with added oleic acid; cell number change: measured here: cell count max response; series mostly up to 46.1 µM; lipid storage change, negative = inhibition: at the top concentration", "outline": "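Laser-scanning cytometry quantifies lipid droplet accumulation (500–530 nm total intensity; droplet/cell object ratio) in oleic acid-fed (400 uM added) Drosophila S3 cells treated with a concentration series. 20 uM Triacsin C defined 100% inhibition.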", "units": {"cell number change": "%"}, "values": [
      {"smiles": "O=c1[nH]c(=O)n(CCC2=CCCCC2)c(O)c1/C=N/N1CCOCC1", "lipid storage change, negative = inhibition": "-0.237% (inactive)", "cell number change": 8.55},
      {"smiles": "FC(F)(F)c1ccccc1N1CC1c1ccncc1", "note": "(stereo unspecified)", "lipid storage change, negative = inhibition": "10.2% (inactive)", "cell number change": -4.55},
      {"smiles": "C/C(=N\\NC(=S)Nc1ccccc1)c1c(O)n(C)c(=O)n(C)c1=O", "lipid storage change, negative = inhibition": "15.8% (inactive)"},
      {"smiles": "Cc1cc(O)c2c(c1)C(=O)C13C(=C2O)C(=O)[C@H]2[C@@H](O)[C@@H]1[C@H]1[C@H](O)[C@@H]3C(=O)C3=C(O)c4c(O)cc(C)cc4C(=O)C312", "note": "(stereo partly specified)", "Potency": "9.2 µM (active)", "cell number change": 19.8},
      {"smiles": "CC12CN3CCN(CC(C3)/C1=N/NC(N)=O)C2", "lipid storage change, negative = inhibition": "-11.3% (inactive)", "cell number change": 0.944},
      {"smiles": "CCCCn1c(=O)c(C(=O)NCCc2ccccc2)c(O)c2ccccc21", "outcome": "inactive", "cell number change": -5.77},
      {"smiles": "C=CCn1c(O)c(C(C)=NC2CCN(Cc3ccccc3)CC2)c(=O)[nH]c1=O", "lipid storage change, negative = inhibition": "0.565% (inactive)", "cell number change": 4.94},
      {"smiles": "ON1C2CCCCC2N(O)C1c1ccccc1", "note": "(stereo unspecified)", "outcome": "inactive"},
      {"smiles": "CC(C)C12CN3CCN(CC(C3)/C1=N\\O)C2", "Potency": "6.51 µM (active)", "cell number change": -1.85},
      {"smiles": "Cc1ccccc1-[n+]1c(-c2ccccc2)cc(-c2ccccc2)cc1-c1ccccc1", "Potency": "23.1 µM (active)"},
      {"smiles": "Cn1c(O)c(C=NC2CCN(Cc3ccccc3)CC2)c(=O)n(C)c1=O", "lipid storage change, negative = inhibition": "10.7% (inactive)", "cell number change": 0.664},
      {"smiles": "O=c1[nH]c(=O)n(-c2ccc(Br)cc2)c(O)c1C=NC(CO)(CO)CO", "lipid storage change, negative = inhibition": "-18.1% (inactive)", "cell number change": -6.55},
      {"smiles": "Cc1cc(OC(C)C(=O)NCC(O)c2ccccc2)c2c3c(c(=O)oc2c1)CCC3", "note": "(stereo unspecified)", "outcome": "inactive"},
      {"smiles": "CCCCOC(=O)C1=C(N)OC2=C(C(=O)CC(C)(C)C2)[C@]12C(=O)N(C)c1ccccc12", "outcome": "inactive", "cell number change": -14.5},
      {"smiles": "C=CCn1c(O)c(C(C)=NCc2ccc3c(c2)OCO3)c(=O)[nH]c1=O", "lipid storage change, negative = inhibition": "-8.54% (inactive)", "cell number change": 5.5},
      {"smiles": "CC(c1ccccc1)(c1ccccc1)c1ccncc1", "lipid storage change, negative = inhibition": "-0.155% (inactive)", "cell number change": 6.39},
      {"smiles": "COc1ccc(C(=O)C23CN4CN(CN(C4)C2)C3)cc1", "lipid storage change, negative = inhibition": "0.471% (inactive)", "cell number change": 4.85},
      {"smiles": "O=C1NC(=O)N(c2ccc3c(c2)OCO3)C(=O)/C1=C\\c1ccsc1", "lipid storage change, negative = inhibition": "-2.55% (inactive)", "cell number change": -1.9},
      {"smiles": "Cc1cc(OCC(=O)NCC(O)c2ccccc2)c2c3c(c(=O)oc2c1)CCC3", "note": "(stereo unspecified)", "Potency": "20.6 µM (active)", "cell number change": -16.3},
      {"smiles": "CC(=O)N1N=C2C3CCN(CC3)C2C1c1ccccc1", "note": "(stereo unspecified)", "lipid storage change, negative = inhibition": "-8.99% (inactive)", "cell number change": 1.69},
      {"smiles": "COc1ccc(C(=O)N2CCCC2=O)cc1", "lipid storage change, negative = inhibition": "-10.4% (inactive)", "cell number change": 11.9},
      {"smiles": "C=CCn1c(O)c(C(CC)=NCCN2CCN(C(=S)NC)CC2)c(=O)[nH]c1=O", "lipid storage change, negative = inhibition": "-10.6% (inactive)", "cell number change": -0.0083},
      {"smiles": "C=CCn1c(C)c(C=C2C(=O)NC(=O)NC2=O)c2ccccc21", "lipid storage change, negative = inhibition": "9.58% (inactive)", "cell number change": 5.7},
      {"smiles": "CN1C(=O)/C(=C/c2cccn2-c2ccc3ccccc3c2)C(=O)NC1=S", "Potency": "3.26 µM (active)", "cell number change": -19},
      {"smiles": "O=C1NC(=S)NC(=O)C1=Cc1cccn1-c1ccc(O)cc1", "lipid storage change, negative = inhibition": "-23.9% (inactive)", "cell number change": -0.957},
      {"smiles": "CCCCOC(=O)C1=C(N)OC2=C(C(=O)CCC2)[C@]12C(=O)N(C)c1ccccc12", "Potency": "5.17 µM (active)", "cell number change": -3.29},
      {"smiles": "O=C(c1ccc2c(=O)n(Cc3ccc4c(c3)OCO4)c(=S)[nH]c2c1)N1CCC2(CC1)OCCO2", "lipid storage change, negative = inhibition": "-17.8% (inactive)", "cell number change": -17},
      {"smiles": "CCOC(=O)C1=C(N)OC2=C(C(=O)CCC2)[C@]12C(=O)N(CC(N)=O)c1ccccc12", "lipid storage change, negative = inhibition": "-8.73% (inactive)", "cell number change": 1.37},
      {"smiles": "O=c1[nH]c(=S)n(C2CC2)c(O)c1C=NCc1cccnc1", "lipid storage change, negative = inhibition": "-23.1% (inactive)", "cell number change": 11.1},
      {"smiles": "N#Cc1ccc(Cn2cc(C=O)c3ccccc32)cc1", "lipid storage change, negative = inhibition": "11.2% (inactive)", "cell number change": 15.7},
      {"smiles": "COC1CCCCC1NCCc1ccccc1", "note": "(stereo unspecified)", "lipid storage change, negative = inhibition": "-2.57% (inactive)", "cell number change": -9.24},
      {"smiles": "O=c1c2ccccc2ncn1-c1ccc([N+](=O)[O-])c(C(F)(F)F)c1", "lipid storage change, negative = inhibition": "12.7% (inactive)", "cell number change": 7.19},
      {"smiles": "O[C@@H]1CCCC[C@H]1N1CCC(c2ccccc2)CC1", "Potency": "-4.74%"},
      {"smiles": "ClC(Cl)(Cl)c1ccccc1", "Potency": "0.58 µM (active)", "cell number change": 2.26},
      {"smiles": "CCC12CN3CCN(CC(C3)/C1=N\\O)C2", "lipid storage change, negative = inhibition": "-24.4% (inactive)", "cell number change": -11.3},
      {"smiles": "Cc1ccc(/C=C2/C(=O)NC(=O)N(CCc3ccc(F)cc3)C2=O)o1", "lipid storage change, negative = inhibition": "-1.73% (inactive)", "cell number change": -2.41},
      {"smiles": "O=C1NC(=O)C(=Cc2ccsc2)C(=O)N1", "lipid storage change, negative = inhibition": "-2.16% (inactive)", "cell number change": 11.6},
      {"smiles": "CC(=NC1CCN(Cc2ccccc2)CC1)c1c(O)n(C)c(=O)n(C)c1=O", "Potency": "29.1 µM (active)", "cell number change": 4.54},
      {"smiles": "Cc1ccc(N)c(C(=O)c2ccccc2)c1", "lipid storage change, negative = inhibition": "-10% (inactive)", "cell number change": -2.37},
      {"smiles": "CN1C(=O)/C(=C\\c2ccc(N3CCCCCC3)cc2)C(=O)NC1=S", "lipid storage change, negative = inhibition": "-13.9% (inactive)", "cell number change": 9.11},
      {"smiles": "O=C(CCN1C(=O)COc2ccccc21)N1CCC2(CC1)OCCO2", "lipid storage change, negative = inhibition": "2.07% (inactive)", "cell number change": 1.47},
      {"smiles": "C[n+]1c(-c2ccccc2)cc(-c2ccc(O)cc2)cc1-c1ccccc1", "lipid storage change, negative = inhibition": "24.3% (inactive)", "cell number change": -18},
      {"smiles": "Cc1cc(OCC(=O)NCc2ccncc2)c2c3c(c(=O)oc2c1)CCC3", "outcome": "inactive", "cell number change": -10.8},
      {"smiles": "CSc1ncc(/C=C2/C(=O)NC(=O)N(c3ccc(C)cc3)C2=O)cn1", "lipid storage change, negative = inhibition": "7.12% (inactive)", "cell number change": 8.62},
      {"smiles": "CC(=O)c1cc(C(C)=O)c(C)[n+](C)c1C", "lipid storage change, negative = inhibition": "3.6% (inactive)", "cell number change": 12.6},
      {"smiles": "CCN1C[C@]2(C)CC[C@H](O)[C@]34C1[C@H](C[C@H]23)[C@@]1(O)C[C@H](OC)[C@H]2C[C@@H]4[C@@H]1C2O", "note": "(stereo partly specified)", "lipid storage change, negative = inhibition": "-5.48% (inactive)", "cell number change": -19.2},
      {"smiles": "CNC(=S)N1CCN(CCN=Cc2c(O)n(-c3ccc(C)cc3)c(=S)[nH]c2=O)CC1", "lipid storage change, negative = inhibition": "-14.2% (inactive)", "cell number change": 1},
      {"smiles": "COc1ccc(C(=O)C(C)(C)NO)cc1", "Potency": "3.26 µM (active)", "cell number change": -1.48}
    ]}
  ]
}
